These results are taken from PubChem BioAssay.

Calls of active or inactive are those of the source.

For assay [1], the target named is Albumin (Bos taurus) (UniProt P02769). The assay can be described thus: bovine serum albumin binders on microarray, profiling panel, artefact control for SMM control protein annotation, biochemical, small-molecule microarray, Alexa647 label, 635/667 nm fluorescence (AID 1118).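 Also: score merges 667 nm emission intensity and signal-to-noise per printed compound spot.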 The note with it: BSA-A647 binding, fluorescence 635 nm, higher = more signal.
Chain of Albumin (Bos taurus) (P02769 whole entry, looked up): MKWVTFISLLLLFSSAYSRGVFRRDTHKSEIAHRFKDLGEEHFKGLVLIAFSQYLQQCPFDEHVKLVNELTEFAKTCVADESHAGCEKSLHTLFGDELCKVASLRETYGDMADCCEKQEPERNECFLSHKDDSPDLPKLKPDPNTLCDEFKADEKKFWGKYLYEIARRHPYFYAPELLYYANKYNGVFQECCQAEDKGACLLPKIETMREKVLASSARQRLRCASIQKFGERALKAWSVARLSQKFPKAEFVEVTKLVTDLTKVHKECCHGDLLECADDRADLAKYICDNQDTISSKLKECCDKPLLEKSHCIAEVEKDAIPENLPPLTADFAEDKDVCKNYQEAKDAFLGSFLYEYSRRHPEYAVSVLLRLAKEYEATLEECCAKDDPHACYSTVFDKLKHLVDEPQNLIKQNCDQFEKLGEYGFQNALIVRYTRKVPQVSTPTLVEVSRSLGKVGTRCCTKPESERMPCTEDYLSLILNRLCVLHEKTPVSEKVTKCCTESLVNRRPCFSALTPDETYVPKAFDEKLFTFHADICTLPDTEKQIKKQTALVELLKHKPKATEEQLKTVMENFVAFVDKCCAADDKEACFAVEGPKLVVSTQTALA
Assay [2] is described as follows: small-molecule microarray binders of probe aXIP, primary screen, biochemical, NeuroSMM set, 635/667 nm fluorescence (AID 1119).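 Also: probe is the protein aXip251-270 applied at 1 µg/mL to compound-printed slides; binding of probe to printed compounds measured as 667 nm fluorescence plus signal to noise.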 The note with it: higher = more signal, called active from +8 up or from −8 down.
Assay [3] in a line: small-molecule binders of probe aNOTCH3, primary screen, biochemical, small-molecule microarray, 635/667 nm fluorescence (AID 1120).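 Also: probe is a biotin-tagged antibody raised against NOTCH3 rather than NOTCH3 protein; score merges spot fluorescence near 667 nm with spot signal to noise.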 The note with it: higher = more signal.
A short description of assay [4]: small-molecule binders of probe aNOTCH2, primary screen, biochemical, small-molecule microarray, 635/667 nm fluorescence (AID 1121).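 Also: score merges feature fluorescence read at 667 nm with its signal to noise.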 The note with it: higher = more signal.
In assay [5] the target is Carbonic anhydrase 2 (Homo sapiens) (UniProt P00918). The assay can be described thus: CAII small-molecule binders, profiling panel, biochemical, small-molecule microarray, Alexa647-labelled CAII (AID 1122). Conditions: CAII-A647 binding fluorescence, higher = more signal.
Assay [6] can be described thus: COS7 lysate on small-molecule microarray, probe aHis, 635 nm (AID 1123).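 Also: z-score combines 667nm fluorescence intensity with signal-to-noise per printed compound spot.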 The note with it: COS7 cell lysate, fluorescence, higher = more signal.
The nature of assay [7]: compound binding in COS7 lysate, probe aLAP1, primary screen, cell lysate, small-molecule microarray (AID 1124).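 Also: lysate comes from COS7 cells expressing LAP1 and is applied at 0.3 µg/mL; score merges spot fluorescence near 667 nm with signal-to-noise over triplicate slides.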 The note with it: probe aLAP1, fluorescence, higher = more signal.
The subject of assay [8] is Sam68 (KHDRBS1). The assay can be described thus: Sam68 small-molecule binders, primary screen, biochemical, small-molecule microarray, 635 nm fluorescence (AID 1125).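 Also: score merges 667 nm channel intensity with signal to noise over triplicate slides.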 Conditions: small-molecule microarray binding, higher = more signal.
Assay [9] relates to Chordin-like protein 2 (CHRDL2). Put plainly: CHRDL2 small-molecule binders, primary screen, biochemical, small-molecule microarray, 635 nm fluorescence (AID 1126).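 Also: printed compound slides probed with Chrdl2 protein at 4 µg/mL for 1 h at 4 C; score merges 667 nm emission intensity with signal to noise over three replicate slides.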 Conditions: small-molecule microarray binding, fluorescence 635 nm; higher = more signal.
The target in assay [10] is Concanavalin-A (Canavalia ensiformis) (UniProt P02866). The assay can be described thus: ConA small-molecule binders, primary screen, artefact control for SMM control protein annotation, biochemical, small-molecule microarray, Alexa647 label, 635 nm (AID 1127).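 Also: z combines 667 nm emission intensity with signal-to-noise across three replicate slides.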 The note with it: ConA-A647 binding fluorescence, higher = more signal.
Chain of Concanavalin-A (Canavalia ensiformis) (P02866 whole entry, looked up): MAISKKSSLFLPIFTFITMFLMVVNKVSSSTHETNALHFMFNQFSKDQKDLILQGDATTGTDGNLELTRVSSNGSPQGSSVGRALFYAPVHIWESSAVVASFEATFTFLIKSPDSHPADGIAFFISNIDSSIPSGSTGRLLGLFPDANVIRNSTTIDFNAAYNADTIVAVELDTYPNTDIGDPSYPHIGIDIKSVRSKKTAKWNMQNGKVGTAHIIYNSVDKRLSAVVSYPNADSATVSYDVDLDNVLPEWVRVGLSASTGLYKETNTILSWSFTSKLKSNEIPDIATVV

Regarding `COCCCNC(=O)[C@@]1(Sc2ccc(C)cc2)CC(=O)N(C2CCCCC2)[C@@H]1c1ccc(CO)cc1I`, the composite z-score was 0.68 in assay [1]; 0.145 in [3]; -0.0096 in [4]; 0.481 in [5]; 1.8 in assay [6]; 0.0839 in assay [7]. For the same molecule, the figures for the composite z-score in [8], in assay [9] and in [10] were 1.25, 0.818 and 1.07, respectively. Moreover, the composite Z-score in assay [2] is 0.441 (inactive).
On to `O=C1O[C@@H](c2ccccc2)[C@@H](c2ccccc2)N2[C@@H](c3ccc(O)cc3)[C@]3(C(=O)Nc4ccc(C#CC5=CCCCC5)cc43)[C@@H](C(=O)N3CCCCCCC3)[C@H]12`, for which the composite z-score was found to be 0.508 in [1]; 1.24 in assay [3]; 0.276 in [4]; 0.589 in [5]; 2.97 in assay [6]; 1.85 in [7]. Also, the composite z-score in [8] came out at 1.29; in assay [9], 0.543; in assay [10], 0.702. Also, the composite Z-score in assay [2] was 2.78 (inactive).
On to `CN1C(=O)C2C(C1=O)C1C=C(c3ccc(CO)cc3)C2C(c2cccs2)N1C` (stereo not given), for which the composite z-score was 0.935 in [1]; -0.0044 in assay [3]; -0.146 in assay [4]; 0.76 in [5]; 0.784 in assay [6]; 1.08 in assay [7]. The composite z-score in assay [8] is 0.47; in assay [9], -0.125; in assay [10], 1.18. Also, the composite Z-score in assay [2] was 0.891 (inactive).
As to `O=C(NCCO)C1=C[C@H](Oc2ccccc2I)[C@@H](O)[C@H](NCc2ccc(F)cc2)C1`, the composite z-score in assay [1] was -1.89; in assay [3], -0.161; in assay [4], -0.14; in assay [5] it was -0.934; in [6], -0.809; in assay [7] it was 1. Besides, the composite z-score in assay [8] is -0.285; in assay [9], -0.0242; in assay [10], -1.83. Besides, the composite Z-score in assay [2] is -0.48 (inactive).
As to `O=C1C2C=CC(C(O)c3cccs3)N(Nc3ccccc3)C2C(=O)N1c1ccccc1` (stereo not given), the composite z-score in assay [1] was 0.21; in assay [3] it was 0.0864; in assay [4], -0.0731; in [5] it was 0.787; in assay [6], -0.0142; in assay [7], -0.646. In addition, the results for the composite z-score in assay [8], in assay [9] and in assay [10] were -0.0232, 0.568 and 0.0148, respectively. Besides, the composite Z-score in assay [2] was 0.353 (inactive).
Regarding `O=C1NC(=O)C2C1C=CC(C(O)c1cccc(O)c1)N2Nc1ccc(Cl)cc1Cl` (stereo not given), the composite z-score is 0.33 in [1]; -0.0043 in assay [3]; 0.0592 in assay [4]; 0.757 in assay [5]; 1.4 in assay [6]; -0.452 in assay [7]. Besides, the composite z-score was -1.81 in assay [8], -0.474 in [9] and -0.0019 in [10]. Besides, the composite Z-score in assay [2] is -0.136 (inactive).
On to `C=CCOC(=O)[C@H]1[C@@H]2C(=O)O[C@@H](c3ccccc3)[C@@H](c3ccccc3)N2[C@@H](c2ccc(OCCOC(=O)[C@@H]3C[C@@H]4C(=O)N[C@@H](CC(C)C)C(=O)N4[C@@H]3c3ccc(O)cc3)cc2)[C@]12C(=O)Nc1ccc(I)cc12`, for which the composite z-score in assay [1] is 0.822; in [3], 0.0469; in assay [4] it was -0.0486; in assay [5], 0.668; in assay [6] it was 2.52; in [7] it was 0.0414. Moreover, the composite z-score in assay [8] was 1.3; in assay [9], 1.33; in assay [10], 1.13. Besides, the composite Z-score in assay [2] is 1.65 (inactive).
Take `CCCCN1CC=CC23O[C@@H]4C=CCOC(=O)[C@@H]4[C@H]2C(=O)N(C(CO)C(C)C)[C@@H]3C1=O` (stereo not given in full): the composite z-score was -0.709 in assay [1]; -0.279 in assay [3]; -0.14 in [4]; 0.321 in [5]; -0.665 in [6]; -0.304 in assay [7]. Besides, the composite z-score in [8] was -0.616; in [9], -0.0407; in assay [10] it was -0.868. Further, the composite Z-score in assay [2] is -0.0632 (inactive).
As for `CC(C)C[C@H]1NC(=O)[C@@]23C(=O)N[C@@H](Cc4ccccc4)C2[C@H](C)[C@@]2(C)O[C@H]2C3/C=C/C/C=C\CNC(=O)[C@@H]2CCCN2C1=O` (stereo not given in full), the composite z-score in assay [1] is 0.773; in assay [3], 0.0694; in assay [4], -0.176; in assay [5], 0.725; in assay [6] it was 1.23; in assay [7], 0.145. Besides, the composite z-score turned out to be 0.975 in [8], 0.293 in assay [9] and 0.276 in [10]. In addition, the composite Z-score in [2] is 0.119 (inactive).
On to `C=C(COC)/C(=C/C[C@H](OC(=O)c1ccncc1)c1ccc(OCCO)cc1)c1cc(C(=O)OC)ccc1OC`, for which the composite z-score in [1] is 0.401; in [3] it was 0.325; in [4], -0.123; in assay [5], 0.357; in assay [6], 1.39; in assay [7] it was 0.84. Moreover, the composite z-score in assay [8] is 1.26; in [9], 0.249; in assay [10], 0.952. The composite Z-score in [2] was 0.3 (inactive).
Take `CC(C)(C)OC(=O)CC[C@]1(C(=O)N2CCOCC2)N=C(c2ccc(OCCCO)cc2)O[C@H]1c1ccccc1CN=[N+]=[N-]`: the composite z-score is 0.508 in assay [1]; 0.116 in assay [3]; -0.0219 in assay [4]; 0.745 in assay [5]; 3.11 in [6]; 0.519 in assay [7]. The composite z-score in assay [8] was 1.31; in assay [9], -0.227; in [10], 0.977. In addition, in [2], the composite Z-score is 0.341 (inactive).
For `CCCC[C@@H]1C[C@H]1[C@@H](NC(=O)c1ccc(C(F)(F)F)cc1)c1ccc(C(=O)OC)cc1`, the composite z-score was 0.0711 in [1]; 0.0501 in [3]; -0.0347 in assay [4]; 0.441 in assay [5]; 1.27 in assay [6]; 1.25 in assay [7]. Moreover, the composite z-score in assay [8] was 0.504; in assay [9] it was 1.27; in [10], 0.441. For the same molecule, in assay [2], the composite Z-score is 0.0888 (inactive).
With `C#CCN=C(N)N`, the composite z-score in [1] is -0.0077; in [3] it was 0.0276; in assay [4], -0.0403; in [5] it was 0.41; in [6], 0.121; in assay [7] it was 0.118. Moreover, the figures for the composite z-score in assay [8], in [9] and in assay [10] were 0.754, 0.437 and 0.604, respectively. Besides, the composite Z-score in assay [2] was 0.322 (inactive).
`COCCOC(=O)N1C(=O)[C@@]2(c3cc(C#CCC(C(=O)OC)C(=O)OC)ccc31)[C@H](c1ccc(OCCO)cc1)N1[C@H](c3ccccc3)[C@H](c3ccccc3)OC(=O)[C@H]1[C@@H]2C(=O)N1CCCCCCC1`: the composite z-score in assay [1] came to 0.256; in assay [3], 1.77; in assay [4], 0.597; in [5], 0.604; in [6], 3.41; in assay [7], 0.986. Moreover, the composite z-score in assay [8] was 1.3; in [9], 1.3; in assay [10], 1.1. Also, in [2], the composite Z-score is 2.32 (inactive).
As for `CC(C)C[C@H]1NC(=O)[C@@H](C)NC(=O)[C@@]23C(=O)N[C@@H](Cc4ccccc4)C2[C@H](C)[C@@]2(C)O[C@H]2C3/C=C/C/C=C\CNC1=O` (stereo not given in full), the composite z-score in [1] is 0.239; in assay [3], -0.189; in assay [4] it was -0.202; in [5] it was 0.686; in assay [6] it was 0.394; in [7] it was -0.0995. Moreover, the figures for the composite z-score in assay [8], in assay [9] and in [10] were 0.997, 0.831 and 0.124, respectively. The composite Z-score in assay [2] is -0.162 (inactive).
Take `C=CCC(OC(C)=O)[C@@H]1[C@@H](N(Cc2cc3ccccc3o2)C(=O)c2cccc3ccccc23)c2cc(OCCCO)ccc2N1C(=O)c1ccc2ccccc2c1` (stereo not given in full): the composite z-score in [1] was 0.163; in assay [3] it was -0.0647; in assay [4], -0.0906; in [5], 0.229; in [6] it was 0.542; in assay [7] it was -0.177. In addition, the composite z-score in assay [8] is -0.0368; in [9], 0.556; in assay [10], -0.259. The composite Z-score in assay [2] is -0.73 (inactive).
